Results reported in PubChem BioAssay (NCATS).
Records with an inconclusive call do not appear. Active and inactive are the calls of the source. Calls follow the shape of the dose curve; as a rule, active = well fitted activation curve with a large enough effect; inconclusive = small, poorly fitted or top-dose-only effect; inactive = no such curve, though single readings can be large or run the other way.

Target: Cellular tumor antigen p53 (Homo sapiens) (UniProt P04637)
Experiment: Primary qHTS for small molecule compounds that upregulate eGFP-tagged delta133p53alpha (in N-terminal) cells. (AID 2060322);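 also: series mostly up to about 56 µM; 0% = DMSO vehicle and 100% = reference activator; nearly all actives have a fitted effect of over 75% in size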
Conditions: NCI-H358 eGFP-delta133p53alpha fluorescence, 24 h; activation: active compounds read high
Outline: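 NCI-H358 cells pre-induced 24 h with 10 ng/ml doxycycline to express N-terminal eGFP-delta133p53alpha, then dosed 24 h at 37C without doxycycline; fixed, Hoechst-stained, GFP intensity by laser scanning cytometry, normalized to DMSO (0%) and 57.5 uM 5-azacytidine (100%).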

Chain of Cellular tumor antigen p53 (Homo sapiens) (P04637 whole entry, looked up): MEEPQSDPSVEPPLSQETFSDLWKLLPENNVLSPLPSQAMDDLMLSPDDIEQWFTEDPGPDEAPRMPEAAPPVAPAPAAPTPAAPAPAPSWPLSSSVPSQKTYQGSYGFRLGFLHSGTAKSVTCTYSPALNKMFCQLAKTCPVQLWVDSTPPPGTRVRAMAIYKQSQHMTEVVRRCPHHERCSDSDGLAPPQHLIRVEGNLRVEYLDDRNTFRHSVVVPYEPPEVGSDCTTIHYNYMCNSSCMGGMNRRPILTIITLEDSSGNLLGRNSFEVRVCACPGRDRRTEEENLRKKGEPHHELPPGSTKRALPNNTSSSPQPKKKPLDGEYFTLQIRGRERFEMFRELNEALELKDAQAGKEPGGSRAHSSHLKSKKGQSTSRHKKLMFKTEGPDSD

| SMILES | activation |
| --- | --- |
| COc1cc(CCO)ccc1O[C@@H]1O[C@H](CO)[C@@H](O)[C@H](O)[C@H]1O | 5.36% (inactive) |
| CC(=O)NC(C(=O)O[C@H]1CCC(C)(C)[C@@H]2CC=C3C(=O)OCC3(O)[C@@]12C)C(C)C (stereo partly drawn) | 20.6% (inactive) |
| Fc1ccccc1CNCc1ccc(-c2ccnc3[nH]ccc23)cc1 | 7.14% (inactive) |
| CC(=O)N[C@@H](C(=O)O[C@H]1CCC(C)(C)[C@@H]2CCC3=C(COC3=O)[C@@]12C)C(C)C | -12.2% (inactive) |
| Cn1cc(C2=C(c3coc4ccccc34)C(=O)NC2=O)c2cc(Br)ccc21 | -23.2% (inactive) |
| CC(C)(O)C1CC(=O)C2(C)C(CCC3(C)C(c4ccoc4)OC(=O)C4OC432)C12CCC(=O)OC2 (stereo not drawn) | -3.57% (inactive) |
| CC1(C)CC[C@]2(C(=O)O)CC[C@]3(C)C(=CCC4[C@@]5(C)C(=O)C[C@H](O)[C@@](C)(CO)C5CC[C@]43C)[C@@H]2C1 (stereo partly drawn) | -11.5% (inactive) |
| CC1=CC(=O)[C@@]2(C(C)C)C[C@@H]12 | 17.7% (inactive) |
| CC1OC(OC2C(CO)OC(OCC3OC(OC(=O)C45CCC(C)(C)CC4C4=CCC6C7(C)CCC(OC8OC(CO)C(O)C(OC9OC(CO)C(O)C(O)C9O)C8O)C(C)(C)C7CCC6(C)C4(C)CC5)C(O)C(O)C3O)C(O)C2O)C(O)C(O)C1OC1OC(CO)C(O)C(O)C1O (stereo not drawn) | -2.29% (inactive) |
| CC(C)c1ccc(CO)cc1O[C@@H]1O[C@H](CO)[C@@H](O)[C@H](O)[C@H]1O | -11.5% (inactive) |
| C=C1CC2(C(=O)O)CC1CCC2C1(C)CCCC2(C)C(=O)OC(O)C21 (stereo not drawn) | -6.87% (inactive) |
| C=C(C)[C@@H]1CC[C@]2(C(=O)O)CC[C@]3(C)C(CCC4[C@@]5(C)C[C@@H](O)[C@H](O)C(C)(C)C5CC[C@]43C)C12 (stereo partly drawn) | -10.7% (inactive) |
| CC1(C)CC[C@]2(C(=O)O[C@@H]3O[C@H](CO[C@@H]4O[C@H](CO)[C@@H](O)[C@H](O)[C@H]4O[C@@H]4O[C@H](CO)[C@H](O)[C@H](O)[C@H]4O)[C@@H](O)[C@H](O[C@@H]4O[C@H](CO)[C@@H](O)[C@H](O)[C@H]4O)[C@H]3O)CC[C@]3(C)C(=CCC4[C@@]5(C)CC[C@H](O[C@@H]6OC[C@@H](O)[C@H](O)[C@H]6O)[C@@](C)(C(=O)O)C5CC[C@]43C)[C@@H]2C1 (stereo partly drawn) | 1.53% (inactive) |
| CC(=O)O[C@@H]1[C@H](O[C@@H]2OC[C@](O)(CO)[C@H]2O)[C@@H](O[C@@H]2O[C@@H](C)[C@H](O)[C@@H](O[C@@H]3O[C@H](CO)[C@@H](O)[C@H](O)[C@H]3O)[C@H]2O)[C@H](OC(=O)[C@]23CCC(C)(C)C[C@H]2C2=CCC4[C@@]5(C)C[C@H](O)[C@H](O[C@@H]6O[C@H](C(=O)O)[C@@H](O)[C@H](O)[C@H]6O)[C@@](C)(C(=O)O)C5CC[C@@]4(C)[C@]2(C)CC3)O[C@@H]1C (stereo partly drawn) | -16.8% (inactive) |
| CC(C)c1cc2c(c(O)c1O[C@@H]1O[C@H](CO)[C@@H](O)[C@H](O)[C@H]1O)CC1(O)CCC(O)C(C)(C)C1CC2 (stereo partly drawn) | -22.1% (inactive) |
| CC1OC(OC2C(OC3C(O[C@H]4CC[C@@]5(C)C(CC[C@]6(C)C5C(=O)C=C5C7CC(C)(C)CC(O)[C@]7(C)CC[C@]56C)C4(C)C)OC(C(=O)O)C(O)C3O)OCC(O)C2O)C(O)C(O)C1O (stereo partly drawn) | 2.29% (inactive) |
| CCOC(=O)c1cnn(-c2ccccc2)c1NC(=O)c1cc2nc(-c3ccco3)cc(C(F)(F)Cl)n2n1 | 0.955% (inactive) |
| N[C@H]1CN(c2c(F)cc3c(=O)c(C(=O)O)cn(C4C[C@@H]4F)c3c2Cl)CC12CC2 (stereo partly drawn) | -26% (inactive) |
| C/C=C/C=C/C=C/C(=O)OC1C=C2C(O)OC(=O)[C@]2(O)[C@@]2(C)CCCC(C)(C)[C@H]12 (stereo partly drawn) | -2.29% (inactive) |
| CCOc1ccc(-c2cc(NC(=O)c3c(F)cccc3F)c(C(=O)O)s2)cc1 | 15.7% (inactive) |
| O=C(NC1CCC1)c1ccc(C#Cc2cccc(F)c2)nc1 | 21.4% (inactive) |
| CC(=O)O[C@@H]1[C@@H](OC(=O)/C=C/c2ccccc2)[C@H](C)O[C@@H](O[C@H]2[C@@H]3C=CO[C@@H](O[C@@H]4O[C@H](CO)[C@@H](O)[C@H](O)[C@H]4O)[C@@H]3[C@@]3(CO)O[C@@H]23)[C@@H]1OC(C)=O | -3.82% (inactive) |
| COc1ccc(C2OCC3C(c4cc(OC)c5c(c4)OCO5)OCC23)cc1OC (stereo not drawn) | -8.4% (inactive) |
